Assay results reported in ChEMBL document CHEMBL4513216, “Probing the Open Global Health Chemical Diversity Library for Multistage-Active Starting Points for Next-Generation Antimalarials” (ACS Infect Dis, 2020).
The campaign covered roughly 69,000 compounds. About 8,600 (12%) showed an effect of 50% or more. The sample as a whole holds a higher share of strong results than the screen did.

Tested on: Plasmodium berghei
Test: Screen against P. berghei liver stage (PbLuc), transformed with Luciferase, at 10uM
Format: functional, HepG2
Conditions: tested at 10 uM

Row | SMILES | INHIBITION [%]
1 | OCCn1cc(CN2CCN(CCOc3ccccc3)CC2)cn1 | 37.5
2 | CCOc1cc(CNCc2cnc(C)cn2)c(Cl)cc1OC(C)C | 63.5
3 | Cc1noc(C)c1CN(C)c1ncnc2ccccc12 | 35.6
4 | CNC(=O)[C@H]1C[C@H]2CN(Cc3cccc(C)c3)C[C@@H]1O2 | 57.3
5 | CCc1nn(-c2cc(Oc3cccc(C)c3)nc(C)n2)c(N)c1C#N | -7.81
6 | COc1cc(CNC(=O)N(Cc2ccc(F)cc2F)C2CC2)ccn1 | -15.5
7 | OC1(CNCCc2nc3c(s2)CCCC3)CNCCOC1 (stereo unspecified) | -12.1
8 | Cc1ncsc1-c1nnc(C2CCN(Cc3cccc(Cl)c3)CC2)o1 | -6.3
9 | NC(=O)c1cccc(CCNCc2cnc(C3CCC3)s2)c1 | 82.5
10 | CO[C@@H]1CCN(S(=O)(=O)N(C)C)[C@@H]2CN(Cc3cccnc3)C[C@@H]21 | 36.2
11 | CCn1cc(S(=O)(=O)NC2(CN3CCOCC3)CCCCC2)c(C)n1 | -10.5
12 | Cc1cc(-c2cnc(N3CCNC(=O)C3)nc2-c2sccc2C)on1 | 0.301
13 | CC(=O)N1CC2(CCCC2)c2ccccc21 | 7.21
14 | CSCCCN1C[C@H](NC(=O)c2ccc(CO)cc2)[C@@H](C2CC2)C1 | 0.72
15 | CCN1CCC(NC(=O)N(C)Cc2csc3ccccc23)CC1 | 27.6
16 | Cc1ccc(OCCN(C)C(=O)CCCC(N)=O)c(C)c1 | -7.65
17 | COc1c(C2CCCN2C(=O)c2cscn2)c(C)nn1C (stereo unspecified) | 38.8
18 | COc1ccccc1Cc1nnc(SCCS(C)(=O)=O)o1 | 53.8
19 | COc1ccc(CC(=O)N2CC[C@@H]3CN(C)S(=O)(=O)[C@@H]3CC2)cc1 | 37.5
20 | O=C(c1ccc[nH]1)N1CCc2onc(COc3cccnc3)c2C1 | 21.8
21 | COc1ccccc1C(=O)N1CC(=O)N(CC2CC2)CC(O)C1 (stereo unspecified) | 34.3
22 | c1cnc(-c2nn3c(CN4CCCCCC4)nnc3s2)cn1 | 21.7

Row | SMILES | INHIBITION [%]
23 | CSc1ccccc1CN1C[C@H]2CC[C@@H](C1)N(CC1CC1)C2=O | 28.3
24 | CS(=O)(=O)CCS(=O)(=O)Cc1cc(Cl)c2c(c1)OCCCO2 | 25.5
25 | CCOCC1CCN(C(=O)C(c2cccc(F)c2)N(C)C)CC1 (stereo unspecified) | 17.5
26 | O=S(=O)(NCC1COc2ccccc2C1)N1CCOCC1 (stereo unspecified) | 18.6
27 | CC(=O)Nc1cccc(C(C)NCC2CCS(=O)(=O)CC2)c1 (stereo unspecified) | 25.8
28 | COc1ccccc1CN(Cc1cccs1)S(=O)(=O)N(C)C(C)C | 67.5
29 | Cc1cc(CC(C)NC2CCSCC2)[nH]n1 (stereo unspecified) | 22.7
30 | Cc1nn(CC(C)C)c(N(C)C)c1CNCCS(C)(=O)=O | 26.4
31 | Cn1c(C(=O)NC(Cc2ccsc2)c2cccnc2)cc(=O)n(C)c1=O (stereo unspecified) | -12.3
32 | CCCN(CCC)C(=O)Cn1c(SC)nc2ccsc2c1=O | 39.1
33 | COCCN(C)C1COC2(CCN(Cc3ccccn3)CC2)C1 (stereo unspecified) | 25.2
34 | Cn1cc(CCNC(=O)N2CCCC(c3nncn3C)C2)cn1 (stereo unspecified) | -18
35 | CC(CC(=O)NCCCn1cccn1)c1cccnc1 (stereo unspecified) | 15.7
36 | CCn1cc(CN2CCCN(C(=O)c3sc(C)nc3C)CC2)cn1 | 7.08
37 | CCN(CC)C(=O)CN1CCCC1c1nc(C)c2c(n1)N(C)C(=O)CC2 (stereo unspecified) | -0.55
38 | O=C1CC(c2ccsc2)c2sc(C(=O)O)c(-c3ccc(F)cc3)c2N1 (stereo unspecified) | -8
39 | CN(Cc1ccsc1)C(=O)CS(=O)(=O)Cc1ccc(Cl)c(Cl)c1 | 9.32
40 | CCc1cn[nH]c1C1CCN(c2cc(C)c3cc(OC)ccc3n2)CC1 | 26.6
41 | COc1cccc2c(=O)n(CCN3CCNCC3)cnc12 | -109
42 | O=C1CC(c2ccsc2)c2snc(C(=O)O)c2N1 (stereo unspecified) | 72.6
43 | O=C1CCC(C(=O)N2CCOC(Cc3ccc(F)cc3)C2)=NN1 (stereo unspecified) | -11.6
44 | CC(C)COC1CC2(CCN(Cc3nccn3C)CC2)C1 | 31.6

Row | SMILES | INHIBITION [%]
45 | CCn1c(Cn2cncn2)nnc1C1CCN(CC2[C@H]3CNC[C@@H]23)CC1 (stereo partly specified) | 57.1
46 | CN(C)CCNc1cc(-c2ccccc2C(N)=O)c2cc[nH]c2n1 | 15.8
47 | CN(C)C1CCN(C(=O)c2cc(-c3ccn(C)n3)n3ccccc23)CC1 | 62.9
48 | COc1ccccc1Cc1cc(O)nc(NC(C)CN(C)C)n1 (stereo unspecified) | 9.63
49 | CCN(CC)C(=O)C1CCC(=O)N(CCc2cccc(F)c2)C1 (stereo unspecified) | 12.3
50 | O=C1CCC(=O)c2oc3ccc(Cl)cc3c2N1 | 34.2
51 | c1cnnc(N2CCCC2CNCc2csc(-c3ccco3)n2)c1 (stereo unspecified) | 31.95
52 | O=C([C@H]1CCCO1)N1CC[C@H](O)[C@@H]1Cc1ccncc1 | 33.2
53 | COc1ccc(NC(C)C(=O)N2CCCC2)cn1 (stereo unspecified) | 78.2
54 | Cn1ncc2c(NCC3CCS(=O)(=O)C3)nc(-c3ccncc3)nc21 (stereo unspecified) | 15.1
55 | O=C(COCc1ccccc1Cl)Nc1ccnn1CC1CCOC1 (stereo unspecified) | 42.1
56 | N#Cc1c(Cl)nsc1NCCN1CCOCC1 | 39.9
57 | CC(C)C(NC(=O)Cn1nc2c(cc1=O)CCCC2)C(=O)O (stereo unspecified) | -0.621
58 | COc1ccc(-c2nnc([C@H]3CCN(C4CCC4)C3)o2)cc1 | 57.8
59 | CCOc1ccc(C#N)cc1NCC(=O)Nc1cc(C)no1 | 7.7
60 | O=C(NCc1ccoc1)NC1CCCN(c2ncccn2)C1 (stereo unspecified) | -22.1
61 | CCc1noc(CS(=O)(=O)Cc2ccccc2C)n1 | 61.3
62 | c1cc(CNCc2ccc(-n3cncn3)nc2)cc(OC2CCCC2)c1 | 75.4
63 | COC(=O)CCn1ccc(=O)c2cc(F)ccc21 | 6.34
64 | CN(C(=O)C1CCN(Cc2cnc3ccccn23)CC1)c1ccccc1 | 58.2
65 | COCCc1noc(CN2CCCC2c2c(C)nn(C)c2Cl)n1 (stereo unspecified) | 5.9
66 | c1ccc(OC2COC3(CCN(CC4CC4)CC3)C2)nc1 (stereo unspecified) | 53.2

Row | SMILES | INHIBITION [%]
67 | CCCS(=O)(=O)N1C[C@@H](c2nc(C)no2)C[C@H]2OCC[C@H]21 | 33
68 | O=C1CC(c2ccncc2)C2(CCN(C(=O)c3ccc[nH]3)CC2)N1 (stereo unspecified) | 33.5
69 | CC(C)CNC(=O)N1C[C@@H]2C[C@H](C(=O)NCc3ccccc3)[C@H](C1)O2 | -7.2
70 | O=C(c1cc[nH]n1)N1CCCC1c1cncc(CN2CCOCC2)n1 (stereo unspecified) | 11.8
71 | COc1c[nH]c(C(=O)Nc2nc(C(C)(C)C)cs2)cc1=O | 29.4
72 | COc1ccc(CN2CCCn3nnc(COCC4CC4)c3C2)cc1 | 16.8
73 | Cc1nnc2n1CCN(C(=O)c1cc3cc(F)ccc3[nH]1)C2 | 14.1
74 | Cc1cc(NC(=O)C(C)Nc2cccc(COCc3ccco3)c2)no1 (stereo unspecified) | 11.1
75 | CN1CCCCc2c1nc1c(c2N)CCCC1 | 53.3
76 | CCOCc1ncn2c1CN(C(=O)Nc1ccccc1)CC2 | -27
77 | CCN1CCc2[nH]cnc2C12CCN(C(=O)CCCn1cncn1)CC2 | 36.3
78 | CC(C)N(C)Cc1n[nH]c2c1CCN(C(=O)c1ccc[nH]1)C2 | 2.79
79 | Cc1ccc(S(=O)(=O)NCCc2nnc[nH]2)c2cccnc12 | 33.7
80 | O=c1[nH]c(-c2ccccn2)nc2c1CCN(S(=O)(=O)N1CCCC1)C2 | 7.92
81 | Cc1noc([C@@]23CCO[C@@H]2CCN(C(=O)c2sccc2C)C3)n1 | -4.56
82 | CCOCC(=O)NCCC(O)c1ccoc1 (stereo unspecified) | 31.3
83 | O=S(=O)(CCCNCCn1cccn1)c1ccccc1 | -42.8
84 | N#Cc1ccccc1N1CCCN(CC(=O)Nc2ccccc2Cl)CC1 | 63.7
85 | CCn1cc(C(=O)NCc2ccc3c(c2)OCO3)c(C)n1 | 3.52
86 | N#Cc1ccccc1CN1CCC(CN2CCOCC2)C1 (stereo unspecified) | -19.8
87 | Cc1nn(C)c(Cl)c1C1CCCN1C(=O)c1ccc(N(C)C)nn1 (stereo unspecified) | 53.8
88 | CCCc1nc(CNCC2CCCN2c2cccnn2)no1 (stereo unspecified) | 59

Row | SMILES | INHIBITION [%]
89 | CC1(C)Cc2nc(C(C)(C)C)ncc2C(NC(=O)Cc2nnn[nH]2)C1 (stereo unspecified) | -0.71
90 | Nc1cc(-c2cc(O)cc(C(=O)O)c2)c2cc[nH]c2n1 | 35.4
91 | Cc1ccc(CSc2nc(N)cc(NCCC(=O)N3CCCC3)n2)cc1 | 36.6
92 | COC(=O)N1CCC(CNC(=O)C2CC2)CC1 | -10.8
93 | CN(C)c1nc2c(c(N3CCC(O)CC3)n1)CN(CC(C)(C)C)CC2 | 22.4
94 | Cn1cnc2c1C(COCC1CCOCC1)CN(Cc1ccccn1)C2 (stereo unspecified) | 36.9
95 | Cc1cc(CN2CCN(Cc3cnc4c(c3)c(C)nn4C)CC2)on1 | 11.5
96 | CCC(CNC(=O)Nc1cnn(CC)c1)N1CCc2ccccc2C1 (stereo unspecified) | 7.67
97 | COc1c(CNC2(c3noc(C)n3)CCC2)c(C)nn1C | -81.2
98 | Cc1cnc2c(c1NCc1ccncc1)c(=O)n(C)c(=O)n2C | -14.6
99 | CNc1nc2c(c(C(=O)N3CCCC3)n1)CN(Cc1ccco1)CC2 | 17.2
100 | Cc1csc(N2CCN(CC(=O)NCc3ccccn3)CC2C)n1 (stereo unspecified) | -19.605
101 | COC(=O)[C@H](C)NC(=O)CSCc1nc2sc(C(C)C)cc2c(=O)[nH]1 | 28.7
102 | Cn1ncc2c(NCCOCc3ccccc3)nc(C3CCCC3)nc21 | 71.2
103 | Cn1cc(S(=O)(=O)NCc2ccc(F)cc2)cn1 | 24.175
104 | Cc1cc(=O)n(CCNC(=O)c2ccccc2Cl)cn1 | -62.1
105 | Cc1cc(C)c(CNC(=O)NCc2ccc(F)cc2)c(=O)[nH]1 | 27.6
106 | Cc1ccc(C2CN(C(=O)NCc3nnc4ccccn34)CCO2)o1 (stereo unspecified) | 61.3
